Inconclusive results are not listed. Calls of active or inactive are those of the source. The call rests on the fitted dose curve; in most records, active means well fitted inhibition curve with a large enough effect; inconclusive means small, poorly fitted or top-dose-only effect, or effect the other way; inactive means flat fitted curve, though single readings scatter.
target: Ubiquitin carboxyl-terminal hydrolase 2 (Homo sapiens) (UniProt O75604); test: Confirmation Assay for Inhibitors of Ubiquitin-specific Protease USP2a Using CHOP2 as the Reporter; settings: USP2 core, Ub-CHOP2 coupled reporter fluorescence; series mostly up to 38.3 µM; further: nearly all actives have a fitted effect of over 55% in size
In short: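 USP2 core (10 nM final) was preincubated with compound for 30 min at RT in Tris-HCl pH 8.0, CaCl2, beta-mercaptoethanol, CHAPS. Ub-CHOP2 and reporter substrate (25 nM final each) were added, and fluorescence (Ex 485/Em 531 nm) was read after 60 min.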
Potency means the concentration at half of the fitted maximal effect.

Chain of Ubiquitin carboxyl-terminal hydrolase 2 (Homo sapiens) (O75604 whole entry, looked up): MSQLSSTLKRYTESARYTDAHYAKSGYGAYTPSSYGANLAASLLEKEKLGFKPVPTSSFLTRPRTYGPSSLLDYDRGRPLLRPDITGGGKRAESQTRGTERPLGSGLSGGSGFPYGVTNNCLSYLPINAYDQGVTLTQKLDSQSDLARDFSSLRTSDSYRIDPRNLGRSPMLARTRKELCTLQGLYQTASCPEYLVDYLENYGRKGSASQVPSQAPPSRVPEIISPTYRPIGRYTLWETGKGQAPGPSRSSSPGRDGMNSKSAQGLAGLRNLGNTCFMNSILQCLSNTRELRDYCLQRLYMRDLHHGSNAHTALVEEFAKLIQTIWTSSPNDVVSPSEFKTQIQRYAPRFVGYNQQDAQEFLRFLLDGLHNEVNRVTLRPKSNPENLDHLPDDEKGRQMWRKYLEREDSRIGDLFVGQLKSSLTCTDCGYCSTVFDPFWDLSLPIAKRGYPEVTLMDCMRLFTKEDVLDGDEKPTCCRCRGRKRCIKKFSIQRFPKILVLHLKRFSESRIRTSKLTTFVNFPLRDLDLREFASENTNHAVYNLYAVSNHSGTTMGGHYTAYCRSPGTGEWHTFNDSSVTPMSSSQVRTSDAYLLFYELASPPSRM

Potency, active:
O=C(Nc1ccc(N2CCCC2)cc1)c1ccc(Br)cc1 16.5 µM
O=C(O)c1cccc(-n2cccc2/C=C2/NC(=O)N(c3ccc(Cl)cc3)C2=O)c1 9.27 µM

Potency, inactive:
Oc1ccccc1/C=N/Nc1ncc(Br)cn1
Nc1c(C(=O)Nc2ccc3c(c2)OCCO3)nnn1CCc1ccccc1
O=C(C[n+]1ccc(-c2cc(C(=O)Nc3cccc(C(F)(F)F)c3)c3ccccc3n2)cc1)c1cccc([N+](=O)[O-])c1
O=C(CN1CCOCC1)Nc1ccc(C2CCCCC2)cc1
CCCn1nnc(NC(=O)c2cccc(OCC(C)C)c2)n1
O=S(=O)(c1cc(Cl)ccc1Cl)N1CCNCC1
CC(C)(C)C1CCc2nc(NC(=O)Cc3cn4ccsc4n3)sc2C1 (stereo not given)
Fc1ccc(-c2nnn(Cc3nc4ccccc4s3)n2)cc1
Cc1ccc(C=Nc2ccccc2C(N)=O)cc1
COCCn1nnnc1CN(CCc1ccccc1)Cc1cc2ccc(C)cc2[nH]c1=O
Cc1noc(C)c1NC(=O)Nc1ccc2c(c1)C(=O)N([C@H](C)CO)C[C@H](C)[C@@H](CN(C)S(=O)(=O)c1ccccc1)O2
FC(F)(F)c1cnc2c(c1)Nc1ccccc1S2
CC(=O)Nc1ccc(NC(=O)[C@@H](NC(=O)c2cccc(C)c2)C(C)C)cc1
CCOC(=O)COc1ccccc1/C=N/O
O=C(NCCC1=CCCCC1)C1CCCN(S(=O)(=O)c2cnc[nH]2)C1 (stereo not given)
Cc1nc2n(n1)CC(O)CS2 (stereo not given)
CC(CN1CCCCC1)OC(=O)c1ccc(Cl)cc1 (stereo not given)
COc1cc(C(c2c(C)[nH][nH]c2=O)c2c(C)[nH][nH]c2=O)ccc1OCc1ccc([N+](=O)[O-])cc1
O=c1oc2c(CN3CCCCC3)c(O)ccc2c2c1CCCCC2
Cc1ccc2c(c1)c1c3n2CCN(C(=O)Cn2c(-c4ccccc4)noc2=O)C3CCC1 (stereo not given)
Nc1ccc2nc(-c3cccc(-c4nc5ccc(N)cc5[nH]4)c3)[nH]c2c1
CSCC[C@H](NC(=O)C1CCN(S(=O)(=O)c2ccc(C)cc2)CC1)C(=O)NCc1ccco1
NC(=O)C[C@@H]1N[C@]2(C(=O)Nc3ccccc32)[C@@H]2C(=O)N(c3cc(C(F)(F)F)ccc3Cl)C(=O)[C@H]12
Nc1ccccc1S(=O)(=O)NC1=NCCCCC1
CCOc1ccc(NC(=O)c2cccc(-n3cnnn3)c2)cc1
CC(C)c1ccc(NC(=O)C(c2ccc3c(c2)OCO3)N2CCCCC2)cc1 (stereo not given)
COc1cc(/C=N/NC(=O)c2cc(-c3ccccc3)nc3ccccc23)ccc1O
CCOc1ccccc1C(=O)NC1CC2CCCC(C1)N2C1CC1 (stereo not given)
CC(=O)c1c(N2CCCC2)[nH]c(-c2ccccc2)nc1=S
CCOC(=O)c1c(-c2ccc(C)o2)csc1NC(=O)COC(=O)c1ccc(NC(N)=O)cc1
CCOc1ccccc1C(=O)N[C@H](C(=O)Nc1ccc(OC)c(S(=O)(=O)N2CCOCC2)c1)C(C)C
CC(OC(=O)CN(C)S(=O)(=O)c1ccc(Cl)cc1)C(=O)Nc1ccc(N2CCOCC2)cc1 (stereo not given)
COc1ccc(/C=C\C(=O)O[C@@H]2C(O)C(O[C@@H]3OC(C)[C@H](O[C@@H]4OCC(O[C@H]5O[C@H](CO)[C@@H](O)C(O)C5O)C(O)C4O)C(O)C3O)[C@H](OC(=O)[C@]34CCC(C)(C)C[C@@H]3C3=CCC5[C@@]6(C)CC(O)C(O[C@@H]7OC(CO)C(O)[C@H](O)[C@H]7O)[C@@](C)(C(=O)O)C6CC[C@@]5(C)[C@]3(CO)CC4)O[C@H]2C)cc1 (stereo not given in full)
COc1ccc(Cl)cc1S(=O)(=O)Nc1cccc(C(=O)O)c1
Cc1onc(-c2ccccc2)c1C(=O)N1CCN(C)CC1
COC(=O)c1c(O)c2c([nH]c1=O)CCCC2
CN(CC(=O)Nc1cccc2ccccc12)C(=O)c1ccc(NC(=O)CC#N)cc1
N#CNC(=Nc1cccc(F)c1)SCc1cccc(F)c1
